Assay [1] in a line: Cell Viability - SH-SY5Y (AID 544). Also: nearly all actives have a fitted effect of over 55% in size. The method in brief:
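SH-SY5Y human neuroblastoma cells (1500/well) incubated 5 h, then compound-treated 40 h at 37 °C in complete medium. Viability read as intracellular ATP by CellTiter-Glo luminescence after 20 min; AC50 from Hill-equation fits of qHTS concentration-response.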

Assay [2] is described as follows: Cell Viability - Renal Proximal Tubule (AID 545). Also: nearly all actives have a fitted effect of over 40% in size. In outline: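 In this qHTS format, normal rat kidney-derived proximal tubule cells in complete culture medium receive compound titrations, then sit 40 hours at 37 °C before luciferase-based ATP quantitation; potency is reported as AC50 from concentration-response curves.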
Assay [3] is described as follows: Cell Viability - Mesenchymal (AID 546).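 Also: cells exposed to compound for 40 hours before reading.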 Also: potency is read from the fitted curve at half-maximal effect. The method in brief: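 AC50 values reflect the drop in intracellular ATP in a human kidney mesenchymal line derived from normal glomeruli. Treatment lasts 40 hr at 37 °C in complete medium, and the signal comes from CellTiter-Glo luminescence.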
Assay [4] is described as follows: Cellular Toxicity (caspase-3) HepG2 (AID 654).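 Also: cells exposed to compound for 16 hours before reading; 0% = DMSO alone and 100% = caspase signal from 100 µM tamoxifen.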 In outline: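 HepG2 cells (1500/well) were treated 16 h at 37 °C in complete medium, then caspase 3/7 activity was read by Caspase-Glo luminescence. Data were normalized to DMSO and 100 uM tamoxifen; AC50 came from Hill-equation fits of qHTS concentration-response.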
A short description of assay [5]: Cellular Toxicity (caspase-3) Jurkat (AID 655).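 Also: cells exposed to compound for 16 h at 37 °C before reading.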 Also: potency is read from the fitted curve at half-maximal effect. In outline:
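qHTS in human Jurkat T-cell leukemia line: 16 hr compound treatment at 37 °C, caspase-3/7 activity measured by Caspase-Glo luminescence. AC50 derived from Hill equation.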

Assay [6] can be described thus: Cellular Toxicity (caspase-3) HUV-EC-C (AID 656). The method in brief: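 Concentration-dependent caspase 3/7 induction was assessed in HUV-EC-C cells exposed for 16 hours. Data scaled between DMSO and tamoxifen (100 uM) controls.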
Assay [7] is described as follows: Cellular Toxicity (caspase-3) SHSY5Y (AID 657). In outline:
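Readout: caspase-cleaved peptide-aminoluciferin substrate driving luciferase light in SH-SY5Y neuroblastoma cells after 16 h treatment. Response normalized to DMSO and 10 uM staurosporine controls.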

Assay [8] in a line: Cellular Toxicity (caspase-3) MRC-5 (AID 659).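 Also: 0% = DMSO basal and 100% = 10 µM staurosporine.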 In outline: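 Concentration-dependent caspase 3/7 activation is measured in human normal lung fibroblasts (MRC-5) following 16-hour treatment. AC50 values come from standard Hill-equation modeling of luminescence normalized to DMSO and 10 uM staurosporine.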
The nature of assay [9]: Cellular Toxicity (caspase-3) Mesangial (AID 660).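 Also: cells exposed to compound for 16 h before the caspase read.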 In outline:
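Human renal glomerular mesangial cells, 1000/well, 5 h at 37 C before 16 h compound treatment. Caspase-Glo 3/7 luminescence after 20 min; normalized to DMSO and 100 uM tamoxifen, AC50 from Hill fit.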

The nature of assay [10]: Cellular Toxicity (caspase-3) SK-N-SH (AID 661).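 Also: 0% = DMSO basal and 100% = 10 µM staurosporine.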 The method in brief:
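Human SK-N-SH neuroblastoma cells, 1500/well, were exposed to compounds for 16 hours at 37 °C. Caspase-Glo 3/7 luminescence was normalized to DMSO (basal) and 10 uM staurosporine (100%), and AC50 came from a Hill fit.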

Assay [11] is described as follows: Cellular Toxicity (caspase-3) H-4-II-E (AID 663).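 Also: cells exposed to compound for 16 hr before readout.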 In outline: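 Apoptosis induction is scored as increased luminescence from caspase 3/7 substrate cleavage in rat hepatoma H-4-II-E cells exposed to compound for 16 hr. Activity is scaled between DMSO and 100 uM tamoxifen.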
A short description of assay [12]: Cellular Toxicity (caspase-3) Hek293 (AID 664).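 Also: cells exposed to compound for 16 h at 37 °C before readout.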 As to conditions: HEK293 caspase-3 activation, DMSO = 0%, 100 µM tamoxifen = 100%; at 92.2 µM (top of the series). The method in brief: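 HEK293 cells in complete medium treated 16 h at 37 °C, then Caspase-Glo 3/7 luminescence read after 20 min at room temperature. Normalized to DMSO and 100 uM tamoxifen; AC50 from Hill fit of concentration-response.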

The nature of assay [13]: Cellular Toxicity (caspase-3) N2a (AID 665).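 Also: compound exposure lasted 16 h at 37 °C before readout.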 In outline: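 Mouse N2a neuroblastoma cells, 1500 per well, treated 16 h at 37 °C in complete medium; caspase-3/7 activity by Caspase-Glo luminescence after 1 h. Normalized to DMSO and 10 uM staurosporine; AC50 from Hill fits.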
The nature of assay [14]: Cellular Toxicity (caspase-3) NIH 3T3 (AID 666).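 Also: 0% = DMSO basal and 100% = 100 µM tamoxifen stimulation.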 In outline:
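Mouse NIH 3T3 fibroblasts (1000/well) treated 16 h at 37 C; caspase-3/7 activity measured by Caspase-Glo 3/7 luminescence after 20 min. Normalized to DMSO and 100 uM tamoxifen; AC50 from Hill fits.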

A short description of assay [15]: Cellular Toxicity (caspase-3) Renal Proximal Tubule (AID 667).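 Also: cells exposed to compound for 16 hours at 37 °C before detection; 0% = DMSO basal and 100% = 10 µM staurosporine.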 The method in brief:
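Caspase-Glo 3/7 read-out, rat primary kidney proximal tubule cells. Compound exposure 16 h, 37 °C; detection after 1 h at RT. Activity scaled to DMSO and 10 uM staurosporine.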

The target of assay [16] is 3',5'-cyclic-AMP phosphodiesterase 4B (Homo sapiens) (UniProt Q07343). Description: qHTS Assay for Inhibitors of PDE-IV (AID 607; active = well fitted activation curve with a large enough effect in the main read-out, with a control signal flat, not every such curve was filed as active; also: % of control where 0% means no effect). The method in brief:
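ACTOne HEK293 cells carry a modified cAMP-gated CNG channel and express endogenous PDE4; plated 1000 cells/well, compounds up to 22.9 uM final. Membrane-potential dye fluorescence (ex 535/em 590) was read; parental cells received 10 uM forskolin + 100 uM RO 20-1724.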

Assay [17] can be described thus: Cell Viability - N2a (AID 540).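 Also: plate controls were DMSO alone for no effect and tamoxifen control for full effect; nearly all actives have a fitted effect of over 45% in size.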 As to conditions: N2a mouse neuroblastoma cell viability; activity change, negative = cytotoxicity: at 92.2 µM (top of the series). In outline:
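Mouse neuroblastoma N2a cells, 1500/well, exposed to compounds 40 h at 37 °C in complete medium. Viability measured as cellular ATP by CellTiter-Glo luminescence; AC50 from Hill fits of concentration-response.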

The nature of assay [18]: Cell Viability - NIH 3T3 (AID 541).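 Also: plate controls were DMSO alone for no effect and tamoxifen positive control for full effect; nearly all actives have a fitted effect of over 25% in size.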 In outline: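 Mouse NIH 3T3 fibroblasts, 1000 cells/well, rested 5 hr at 37 °C, then exposed to compound for 40 hr at 37 °C in complete medium. Viability read as intracellular ATP by CellTiter-Glo luminescence; AC50 from Hill-equation fits of concentration-response data.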
Assay [19] in a line: Cell Viability - H-4-II-E (AID 543). Also: nearly all actives have a fitted effect of over 35% in size. Also: potency is read from the fitted curve at half-maximal effect. The method in brief:
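Rat hepatoma H-4-II-E cells, 1500 per well, treated 40 h at 37 °C in complete medium. Cellular ATP read by CellTiter-Glo luminescence; AC50 from Hill fits of concentration-response.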

Assay [20] has as its target Mitogen-activated protein kinase 10 (Mus musculus) (UniProt Q61831). Description: JNK3 AlphaScreen Assay (AID 530; active = well fitted curve in either direction with a large enough effect, not every such curve was filed as active;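 also: kinase came from lysate of stimulated human HepG2 cells; signal reports phosphorylation of biotinylated GST-cJun 1-79 at Ser73 with 10 µM ATP; % is scaled to controls: 0 for no effect and ±100 for the full control effect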). The method in brief:
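Compound titrations were preincubated 15 minutes at room temperature with substrate, antibody and pre-activated JNK3-containing HepG2 lysate. Reactions were started with 10 uM ATP and stopped with EDTA-containing bead buffer for AlphaScreen detection.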

Where “and” joins values, the source holds several entries; their conditions need not be identical. Identical values can stand only once. A number with no mark means an inactive call. Results filed as inconclusive are left out. Calls of active or inactive are those of the source. Unless noted, calls follow the shape of the dose curve; as a rule, active = well fitted curve in the direction sought with a large enough effect; inconclusive = small, poorly fitted or top-dose-only effect, or another doubt; inactive = no such curve, though single readings can be large; an effect the other way counts as inactive or inconclusive. Peptide text beside a SMILES is read from it.

3',5'-cyclic-AMP phosphodiesterase 4B (Homo sapiens), sequence (Q07343 whole entry, looked up): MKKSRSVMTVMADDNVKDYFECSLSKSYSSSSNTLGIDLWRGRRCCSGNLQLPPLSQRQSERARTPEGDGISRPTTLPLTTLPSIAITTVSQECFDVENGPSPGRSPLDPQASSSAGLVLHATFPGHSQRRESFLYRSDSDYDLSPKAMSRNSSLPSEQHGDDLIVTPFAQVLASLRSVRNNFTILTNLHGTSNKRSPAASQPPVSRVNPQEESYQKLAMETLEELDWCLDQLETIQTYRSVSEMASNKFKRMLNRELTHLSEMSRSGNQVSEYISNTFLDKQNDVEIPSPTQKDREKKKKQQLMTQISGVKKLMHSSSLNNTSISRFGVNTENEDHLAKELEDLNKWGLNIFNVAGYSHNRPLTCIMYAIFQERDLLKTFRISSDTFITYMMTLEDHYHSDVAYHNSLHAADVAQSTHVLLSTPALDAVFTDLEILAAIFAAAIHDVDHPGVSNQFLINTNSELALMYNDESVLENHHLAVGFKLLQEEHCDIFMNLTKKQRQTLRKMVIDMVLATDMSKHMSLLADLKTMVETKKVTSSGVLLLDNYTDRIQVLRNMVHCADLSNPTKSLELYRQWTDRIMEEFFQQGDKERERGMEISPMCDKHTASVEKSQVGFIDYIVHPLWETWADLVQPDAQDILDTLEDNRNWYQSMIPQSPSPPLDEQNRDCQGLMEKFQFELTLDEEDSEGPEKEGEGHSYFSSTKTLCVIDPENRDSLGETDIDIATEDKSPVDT

`CCCCC(CC)COC(=O)C(C#N)=C(c1ccccc1)c1ccccc1` (configuration not stated): the Potency result in assay [1], in assay [2], in assay [3] and in assay [5] was “inactive” throughout. In addition, the result in assay [4], in assay [6], in [7], in [8], in assay [9] and in assay [10] was inactive. Further, the result in assay [11], in assay [13], in [14] and in [15] was inactive. Further, the caspase-3 activation in assay [12] is 2.23%.

Regarding `Oc1ccc(OCc2ccccc2)cc1`, in assay [16], the compound was classed as inactive.

In the case of `COC(=O)[C@H](Cc1ccccc1)NC(=O)[C@@H](N)CC(=O)O` (H-Asp-Phe-OMe), the Potency entry in [17], in [18], in assay [19], in [1], in assay [2] and in assay [3] was “inactive” throughout. Further, the Potency entry in [5] is “inactive”. The compound was called inactive in assay [4], in assay [6], in assay [7], in assay [8], in assay [9] and in assay [10]. For the same compound, the compound was classed as inactive in assay [11], in assay [13], in assay [14] and in assay [15]. Besides, the caspase-3 activation in [12] was 1.4%.

For `COc1c2occc2cc2ccc(=O)oc12`, the Potency result in assay [17], in assay [18], in [19], in [1], in assay [2] and in assay [3] was “inactive” in each case. Besides, the Potency result in assay [5] was “inactive”. The compound was called inactive in assay [4], in assay [6], in assay [7], in assay [8], in assay [9] and in assay [10]. For the same compound, the call in assay [11], in assay [13], in [14] and in assay [15] was inactive. Also, the caspase-3 activation in assay [12] is 2.24%.

Consider `CCN(CC)CCOc1ccc(Cc2ccccc2)cc1`, for which the Potency entry in assay [20] is “inactive”.

For `CCN(CC)C(=S)SSC(=S)N(CC)CC`, the call in [16] was inactive.

For the compound `Cc1cc2cc3c(C)cc(=O)oc3c(C)c2o1`, in assay [20], the Potency entry is “inactive”. Also, the compound was called inactive in assay [16].

Turning to `Cc1ccc(C)c(OCCCC(C)(C)C(=O)O)c1`, the Potency result in assay [17], in [18], in assay [19], in assay [1], in assay [2] and in [3] was “inactive” throughout. In addition, the Potency entry in [5] is “inactive”. Besides, the compound was classed as inactive in assay [16], in assay [4], in assay [6], in [7], in assay [8] and in assay [9]. Also, the call in [10], in assay [11], in assay [13], in assay [14] and in [15] was inactive. In assay [12], the caspase-3 activation is -2.65%.

With `CS(=O)(=O)OCCCCOS(C)(=O)=O`, the Potency result in assay [20], in assay [17], in assay [18], in assay [19], in [1] and in assay [2] was “inactive” in each case. The Potency result in [3] and in assay [5] was “inactive” in each case. Besides, the compound was classed as inactive in assay [4], in [6], in assay [7], in assay [8], in assay [9] and in [10]. In addition, the compound was called inactive in assay [11], in [13], in assay [14] and in [15]. Moreover, the caspase-3 activation in assay [12] was -0.303% and 2.3%.

For the compound `NS(=O)(=O)c1cc(C(=O)O)c(NCc2ccco2)cc1Cl`, the Potency result in [17], in assay [18], in assay [1], in assay [2], in [3] and in assay [5] was “inactive” throughout. Moreover, the result in assay [16], in [4], in [6], in assay [7], in [8] and in assay [9] was inactive. Moreover, the compound was classed as inactive in assay [10], in assay [13], in [14] and in assay [15]. Further, the caspase-3 activation in [12] was 2.23%.

`CCc1nc(N)nc(N)c1-c1ccc(Cl)cc1`: the Potency was 158 nM (active) in assay [19], 2000 nM (active) in assay [3] and 31600 nM (active) in [5]. Moreover, the Potency entry in [1] and in assay [2] was “inactive” each time. In addition, the call in [4], in assay [6], in assay [7], in [8], in assay [9] and in assay [10] was inactive. Further, the result in [11], in assay [13], in [14] and in assay [15] was inactive. The caspase-3 activation in [12] was 101% (active).

Values taken from PubChem BioAssay (NCATS).
